Test results from PubChem BioAssay (NCI).
About 79,000 compounds went through this panel and 15% of them were active in at least one assay; those are over-represented in the sample as a whole. The source made the active and inactive calls. No stated cut-off is given here; in the data, active means growth inhibition above about 70%; inactive means the rest.

Key:
[1] = NCI Yeast Anticancer Drug Screen. Data for the rad52 strain (AID 147);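 further: 0% = growth of vehicle-treated control cultures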; settings: S. cerevisiae rad52 mutant growth inhibition, active compounds read high
Procedure, shortened: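 Read-out: growth inhibition versus vehicle-treated controls. Cells were a DNA repair-deficient yeast strain treated with compounds.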

[2] = NCI Yeast Anticancer Drug Screen. Data for the wt1 strain (AID 149);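 further: 0% = growth of vehicle-treated wt1 cultures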; settings: S. cerevisiae wt1 strain (SPY 50644) growth inhibition, active compounds read high
Procedure, shortened: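 Yeast wt1 strain exposed to compounds; growth inhibition measured relative to vehicle-treated controls.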

[3] = NCI Yeast Anticancer Drug Screen. Data for the rad50EPP+ strain (AID 151);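 further: 0% = growth of vehicle-treated control cultures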; settings: S. cerevisiae rad50 mutant strain, active compounds read high
Procedure, shortened: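 Growth inhibition read against vehicle controls in rad50EPP+ yeast, a strain altered in DNA damage repair, after compound exposure.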

[4] = NCI Yeast Anticancer Drug Screen. Data for the mgt1 strain (AID 153); settings: S. cerevisiae mgt1 mutant growth inhibition, active compounds read high
Procedure, shortened: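 mgt1 yeast grown with test compound; read-out is growth inhibition versus vehicle-treated cultures.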

[5] = NCI Yeast Anticancer Drug Screen. Data for the rad50 strain (AID 155);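 further: 0% = growth of vehicle-only cultures of the same strain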; settings: S. cerevisiae rad50 strain growth inhibition, active compounds read high
Procedure, shortened: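 Yeast carrying a defined DNA repair defect were exposed to test compounds, and growth was compared with vehicle-treated controls to give percent inhibition.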

[6] = NCI Yeast Anticancer Drug Screen. Data for the mec2-1 strain (AID 157); settings: S. cerevisiae mec2-1 strain, active compounds read high
Procedure, shortened: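 Yeast mec2-1 mutant treated with compound. Readout: growth inhibition vs vehicle controls.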

[7] = NCI Yeast Anticancer Drug Screen. Data for the rad14 strain (AID 159);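 further: 0% = growth of vehicle-treated control cultures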; settings: S. cerevisiae rad14 strain growth inhibition, active compounds read high
Procedure, shortened: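 Yeast cells carrying a defined DNA-repair defect were exposed to compounds, and growth inhibition was calculated relative to vehicle-treated control cultures.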

[8] = NCI Yeast Anticancer Drug Screen. Data for the sgs1 mgt1 strain (AID 161);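 further: 0% = growth of cultures given vehicle only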; settings: S. cerevisiae sgs1 mgt1 strain, active compounds read high
Procedure, shortened: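 Inhibition of yeast growth, normalised to vehicle-treated controls, is reported for a strain bearing genetic alterations in DNA damage repair.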

[9] = NCI Yeast Anticancer Drug Screen. Data for the CLN2oe strain (AID 163);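 further: 0% = growth of vehicle-only control cultures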; settings: S. cerevisiae CLN2oe strain, active compounds read high
Procedure, shortened: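 Read-out: yeast growth inhibition, expressed relative to vehicle-only controls. The strain bears an engineered cell-cycle alteration.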

[10] = NCI Yeast Anticancer Drug Screen. Data for the cln2 rad14 strain (AID 165);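 further: 0% = growth equal to vehicle treated cultures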; settings: S. cerevisiae cln2 rad14 strain, active compounds read high
Procedure, shortened: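 cln2 rad14 yeast strain; compound exposure; growth inhibition read vs vehicle controls.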

[11] = NCI Yeast Anticancer Drug Screen. Data for the bub3 strain (AID 167); settings: S. cerevisiae bub3 mutant strain, active compounds read high
Procedure, shortened: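 Compounds were applied to a genetically altered yeast strain carrying a cell-cycle control defect. Growth inhibition was scored against vehicle-treated controls.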

[12] = NCI Yeast Anticancer Drug Screen. Data for the wt2 strain (AID 169);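 further: 0% = growth of vehicle-treated yeast cultures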; settings: S. cerevisiae wt2 strain growth inhibition, active compounds read high
Procedure, shortened: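 Read-out: growth inhibition versus vehicle-treated control cultures after compound exposure of the yeast strain.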

[13] = NCI Yeast Anticancer Drug Screen. Data for the mlh1 strain (AID 171);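 further: 0% = growth of vehicle-treated control cultures of the same strain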; settings: S. cerevisiae mlh1 strain growth inhibition, active compounds read high
Procedure, shortened: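 Read-out: growth inhibition versus vehicle controls. Strain: engineered yeast with a defined DNA repair or cell cycle defect, compound-treated.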

[14] = NCI Yeast Anticancer Drug Screen. Data for the sgs1 strain (AID 173);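 further: 0% = growth of vehicle-only control cultures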; settings: S. cerevisiae sgs1 mutant, active compounds read high
Procedure, shortened: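 Read-out: yeast growth inhibition relative to vehicle controls, following compound exposure of a strain with a defined DNA repair/cell cycle alteration.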

[15] = NCI Yeast Anticancer Drug Screen. Data for the mlh1 rad18 strain (AID 175); settings: S. cerevisiae mlh1 rad18 strain growth inhibition, active compounds read high
Procedure, shortened: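 Yeast w/ defined DNA-repair lesions; compound exposure; growth vs vehicle controls → % inhibition.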

[16] = NCI Yeast Anticancer Drug Screen. Data for the rad18 strain (AID 177); settings: S. cerevisiae rad18 mutant growth inhibition, active compounds read high
Procedure, shortened: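 Readout: growth inhibition vs vehicle controls. Cells: genetically altered yeast strain, DNA repair defect.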

[17] = at 5.0 µM (retest, dose inferred, filed as 0.5)
[18] = at 50.0 µM (retest, dose inferred, filed as 5.0)

Measured: growth inhibition

CCOP(=O)(OCC)/C(C#N)=C/c1cccc(Oc2ccccc2)c1
active: [1]; at 33.0 µM 95% | [1]; at 100.0 µM 96% | [2]; at 33.0 µM 96% | [2]; at 100.0 µM 97% | [4]; at 33.0 µM 95% | [4]; at 100.0 µM 96% | [5]; at 33.0 µM 96% | [5]; [18] 96% | [5]; at 50.0 µM 90.2% | [5]; at 100.0 µM 96% | [6]; at 33.0 µM 97% | [6]; [18] 98% | [6]; at 50.0 µM 93.5% | [6]; at 100.0 µM 98% | [7]; at 33.0 µM 94% | [7]; at 100.0 µM 96% | [8]; [18] 96% | [8]; at 50.0 µM 91.2% | [9]; at 33.0 µM 97% | [9]; at 100.0 µM 97% | [10]; [18] 97% | [10]; at 50.0 µM 90.5% | [11]; at 33.0 µM 97% | [11]; [18] 95% | [11]; at 50.0 µM 90.3% | [11]; at 100.0 µM 97% | [12]; at 33.0 µM 96% | [12]; at 100.0 µM 97% | [13]; at 33.0 µM 96% | [13]; at 100.0 µM 97% | [14]; at 33.0 µM 97% | [14]; at 100.0 µM 98% | [15]; at 50.0 µM 88.8% | [16]; at 33.0 µM 97% | [16]; at 100.0 µM 97%
inactive: [1]; at 1.2 µM -17% | [1]; at 3.7 µM -14% | [1]; at 11.0 µM 60% | [2]; at 1.2 µM -13% | [2]; at 3.7 µM -26% | [2]; at 11.0 µM 56% | [3]; at 1.2 µM 0% | [3]; at 3.7 µM -7% | [3]; at 11.0 µM 7% | [3]; at 33.0 µM 7% | [3]; at 100.0 µM 62% | [4]; at 1.2 µM -32% | [4]; at 3.7 µM -40% | [4]; at 11.0 µM 28% | [5]; at 1.2 µM -30% | [5]; at 3.7 µM -30% | [5]; [17] 2% | [5]; at 11.0 µM 42% | [6]; at 1.2 µM -8% | [6]; at 3.7 µM 1% | [6]; [17] -7% | [6]; at 11.0 µM 45% | [7]; at 1.2 µM -40% | [7]; at 3.7 µM -39% | [7]; at 11.0 µM 35% | [8]; [17] 1% | [9]; at 1.2 µM -12% | [9]; at 3.7 µM -23% | [9]; at 11.0 µM 42% | [10]; [17] -4% | [11]; at 1.2 µM -11% | [11]; at 3.7 µM -19% | [11]; [17] 22% | [11]; at 11.0 µM 41% | [12]; at 1.2 µM 1% | [12]; at 3.7 µM 1% | [12]; at 11.0 µM 38% | [13]; at 1.2 µM -2% | [13]; at 3.7 µM 9% | [13]; at 11.0 µM 48% | [14]; at 1.2 µM 10% | [14]; at 3.7 µM 3% | [14]; at 11.0 µM 44% | [15]; [17] -8% | [15]; [18] -3% | [16]; at 1.2 µM -6% | [16]; at 3.7 µM -16% | [16]; at 11.0 µM 53%

Cc1cc(C)c(S(=O)(=O)c2ccc(Cl)cc2)c(C)c1
active: [8]; at 50.0 µM 77.1% | [11]; at 50.0 µM 80.9%
inactive: [1]; at 1.2 µM -3% | [1]; at 3.7 µM -4% | [1]; at 11.0 µM -2% | [1]; at 33.0 µM 7% | [1]; at 100.0 µM 29% | [2]; at 1.2 µM -5% | [2]; at 3.7 µM -10% | [2]; at 11.0 µM -16% | [2]; at 33.0 µM -14% | [2]; at 100.0 µM -4% | [3]; at 1.2 µM -1% | [3]; at 3.7 µM 9% | [3]; at 11.0 µM 20% | [3]; at 33.0 µM 13% | [3]; at 100.0 µM 21% | [4]; at 1.2 µM -7% | [4]; at 3.7 µM -8% | [4]; at 11.0 µM -14% | [4]; at 33.0 µM -13% | [4]; at 100.0 µM -3% | [5]; at 1.2 µM 0% | [5]; at 3.7 µM 3% | [5]; [17] -7% | [5]; at 11.0 µM 6% | [5]; at 33.0 µM 8% | [5]; [18] 3% | [5]; at 50.0 µM 62.4% | [5]; at 100.0 µM 49% | [6]; at 1.2 µM -5% | [6]; at 3.7 µM -10% | [6]; [17] -5% | [6]; at 11.0 µM -16% | [6]; at 33.0 µM -16% | [6]; [18] 19% | [6]; at 50.0 µM 48% | [6]; at 100.0 µM 13% | [7]; at 1.2 µM -5% | [7]; at 3.7 µM -8% | [7]; at 11.0 µM -10% | [7]; at 33.0 µM -8% | [7]; at 100.0 µM 20% | [8]; [17] -3% | [8]; [18] 17% | [9]; at 1.2 µM -8% | [9]; at 3.7 µM -15% | [9]; at 11.0 µM -22% | [9]; at 33.0 µM -13% | [9]; at 100.0 µM -2% | [10]; [17] -9% | [10]; [18] -16% | [10]; at 50.0 µM -10.4% | [11]; at 1.2 µM -3% | [11]; at 3.7 µM 4% | [11]; [17] 5% | [11]; at 11.0 µM 11% | [11]; at 33.0 µM 19% | [11]; [18] 20% | [11]; at 100.0 µM 48% | [12]; at 1.2 µM -5% | [12]; at 3.7 µM -7% | [12]; at 11.0 µM -8% | [12]; at 33.0 µM -6% | [12]; at 100.0 µM 18% | [13]; at 1.2 µM -8% | [13]; at 3.7 µM -6% | [13]; at 11.0 µM -6% | [13]; at 33.0 µM -5% | [13]; at 100.0 µM 30% | [14]; at 1.2 µM -8% | [14]; at 3.7 µM 0% | [14]; at 11.0 µM 0% | [14]; at 33.0 µM 7% | [14]; at 100.0 µM 46% | [15]; [17] -6% | [15]; [18] 1% | [15]; at 50.0 µM 35.2% | [16]; at 1.2 µM -9% | [16]; at 3.7 µM -10% | [16]; at 11.0 µM -13% | [16]; at 33.0 µM -9% | [16]; at 100.0 µM 16%
